Screening results (PubChem BioAssay)
Sampled rows, rich in hits. Any-hit rate of the full collection: about 3.6%.
Pf apPOL block = Pf-apPOL DNA polymerase inhibition; Recombinant Pf-apPOL, molecular beacon fluorescence, 1.5 h; inhibition, % at 10 µM; 210,000 tested, 0.25% active
mHTT-CaM PPI inh = disrupts binding of mutant huntingtin to calmodulin | inhibition, % at 15 µM | AlphaScreen His-mHTT/GST-CaM binding, luminescence | P42858 | 190,000 tested, 3.6% active;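 note: 0% = both proteins with DMSO and 100% = one protein alone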
The depositor's hits bear a star. Cut-off read from the data, not from the text of the source: active = inhibition above about 50%; inactive = the rest.

O=C(Cc1cccc2ccccc12)NC1CCCCNC1=O (stereo not given) was read as Pf apPOL block 5.0.
Screening O=C(Nc1ccc2c(c1)C1C=CCC1C(C(=O)O)N2)c1ccc(Cl)cc1Cl (stereo not given) returned Pf apPOL block 1.5 and mHTT-CaM PPI inh 94.5*.
`CCc1ccc(CNC(=O)c2ccc3[nH]c4c(c3c2)CN(C(C)=O)CC4)cc1` gave Pf apPOL block -12.7 and mHTT-CaM PPI inh 40.8.
`O=C1CSC2=NCN(c3cccc(Br)c3)CN12` gave Pf apPOL block 1.3 and mHTT-CaM PPI inh -1.0.
Screening COc1cc(/C=C2\CC/C(=C\c3ccc(O)c(OC)c3)C2=O)ccc1O returned Pf apPOL block -2.6 and mHTT-CaM PPI inh 61.0*.
For Cc1nc2ccccc2c(=O)n1Cc1ccco1 the results were Pf apPOL block -1.8 and mHTT-CaM PPI inh -0.3.
`CC(C)N(CC#CCNC(=O)Cc1cccc2ccccc12)C(C)C` gave Pf apPOL block -3.9 and mHTT-CaM PPI inh -1.0.
`COc1cc(Cl)c(C)cc1NC(=O)CCS(=O)(=O)c1ccc(C)cc1` gave Pf apPOL block -3.8 and mHTT-CaM PPI inh 15.0.
Screening CCC1CCCCN1S(=O)(=O)c1ccc(C(=O)Nc2nnc(C)o2)cc1 (stereo not given) returned Pf apPOL block -14.0 and mHTT-CaM PPI inh 22.0.
`C[C@@H]1C(c2cccc(Cl)c2)=NN(c2ccc(Br)cc2)[C@H]1C(=O)N1CCOC1=O` gave Pf apPOL block -0.7 and mHTT-CaM PPI inh 57.2*.
For Nc1sc2ccccc2[n+]1C(=O)OCc1ccccc1 the results were mHTT-CaM PPI inh -2.0.
O=[N+]([O-])c1cccc(S(=O)(=O)C=C(Cl)Cl)c1 was read as mHTT-CaM PPI inh 62.7*.
`COc1ccc(C(=O)O/N=C(\N)c2cccnc2)cc1` gave Pf apPOL block -1.8 and mHTT-CaM PPI inh inactive.
For CCCC(=O)NC(c1ccc(Cl)cc1Cl)c1ccc2cccnc2c1O (stereo not given) the results were Pf apPOL block -4.2 and mHTT-CaM PPI inh 100.0*.
Screening CC(=O)N1CCc2nn(CC(=O)Nc3ccccc3Cl)c(=O)cc2C1 returned Pf apPOL block -0.6 and mHTT-CaM PPI inh 12.8.
For O=C(O)c1ccc(C2Nc3ccc(I)cc3C3C=CCC32)cc1 (stereo not given) the results were Pf apPOL block 5.8 and mHTT-CaM PPI inh 97.0*.
For c1ccc(Cc2nc(N3CCOCC3)c3c4c(sc3n2)CCCC4)cc1 the results were Pf apPOL block 0.5 and mHTT-CaM PPI inh -33.8.
Screening COc1ccc(C(NC(=O)CCc2ccccc2)c2ccc3cccnc3c2O)cc1 (stereo not given) returned Pf apPOL block 10.4 and mHTT-CaM PPI inh 100.0*.
For CC12CC3CC(C1)CC(C(=O)O)(C3)C2 the results were Pf apPOL block -4.6 and mHTT-CaM PPI inh -3.3.
COc1ccc(OC)c(-c2cc(C(=O)NCC#CCN3CCc4ccccc4C3)[nH]n2)c1 was read as Pf apPOL block 1.5 and mHTT-CaM PPI inh 53.3*.
`Cc1ccnc(N2CCC(C(=O)N3CC=C(c4ccccc4)CC3)CC2)n1` gave Pf apPOL block -1.9 and mHTT-CaM PPI inh -7.8.
`Cc1cc(C)c2[nH]c3c(c2c1)CCCC3=O` gave Pf apPOL block -3.6 and mHTT-CaM PPI inh 4.5.
Screening COc1cc(O)c(C(CCN2CCOCC2)c2ccc(N(C)C)cc2)c(OC)c1 (stereo not given) returned Pf apPOL block -6.6 and mHTT-CaM PPI inh 58.3*.
CSc1cccc(NC(=O)C(=O)NCCC2=CCCCC2)c1 was read as Pf apPOL block -6.3 and mHTT-CaM PPI inh -14.1.
CCc1ccc(C2=C/C(=C/c3cc(OC)c(OC)c(OC)c3)C(=O)O2)cc1 was read as Pf apPOL block 14.9 and mHTT-CaM PPI inh 31.0.
`COc1ccc2cc3cc(C(=O)NC4CCCCC4)sc3nc2c1` gave Pf apPOL block 0.3 and mHTT-CaM PPI inh -1.0.
CC(=O)N1CCCC1c1nc2cc(-c3ccc(N(C)C)cc3)ccc2o1 (stereo not given) was read as Pf apPOL block -10.5 and mHTT-CaM PPI inh 85.6*.
For COc1ccc2c(c1)c(CC(=O)NCc1cccnc1)c(C)n2C(=O)c1ccc(Cl)cc1 the results were Pf apPOL block -3.7 and mHTT-CaM PPI inh 58.0*.
CC1(C)CC(=O)C2=C(C1)OC(N)=C(C#N)C21C(=O)Nc2ccc(Cl)cc21 (stereo not given) was read as Pf apPOL block -1.1 and mHTT-CaM PPI inh 1.0.
Screening Cc1cccc(N2CCN(C(=O)c3cc4c(s3)CCN(C(=O)c3ccccc3)C4)CC2)c1 returned Pf apPOL block -1.4 and mHTT-CaM PPI inh 5.8.
`Cc1ccc(NC(=O)N2CCC(N3CCN(Cc4ccc(F)cc4)C3=O)CC2)cc1Cl` gave Pf apPOL block -2.9 and mHTT-CaM PPI inh 4.8.
For COc1ccccc1C(=O)N1CCCC1c1cccc(F)c1 (stereo not given) the results were Pf apPOL block -3.4 and mHTT-CaM PPI inh 9.7.
For COc1ccc(OCC(=O)N2CCN(c3ccc(OC)cc3)CC2)cc1 the results were Pf apPOL block 0.2 and mHTT-CaM PPI inh 4.0.
`CCOC(=O)N1CCN(C(=O)c2cc3c(s2)CN(C2CC2)C3)CC1` gave Pf apPOL block 0.0 and mHTT-CaM PPI inh -4.3.
[N-]=[N+]=N[C@@H](CCN1CC[C@H](OCc2ccccc2)CCC1=O)c1ccccc1 was read as Pf apPOL block -3.0 and mHTT-CaM PPI inh 51.4*.
O=C(NC(Nc1cccc(Cl)c1)C(Cl)(Cl)Cl)c1cccc([N+](=O)[O-])c1 (stereo not given) was read as Pf apPOL block 2.9 and mHTT-CaM PPI inh 95.0*.
For O=C(Cc1ccsc1)N1CCCn2nc(-c3cccs3)cc2C1 the results were Pf apPOL block 1.2 and mHTT-CaM PPI inh 9.0.
For S=C(NCCc1ccccc1)Nc1cc(Cl)c(Cl)cc1Cl the results were Pf apPOL block -2.0.
`Fc1ccc2c(c1)C1OCCC1C(c1ccccc1)N2` (stereo not given) gave mHTT-CaM PPI inh 0.6.
`COC(=O)c1cnc2nc(C)ccc2c1Nc1ccc(F)c(Cl)c1` gave Pf apPOL block -5.0 and mHTT-CaM PPI inh -0.3.
CCCCN(CCCNC(=O)CC(C(=O)N1CCc2ccccc21)n1ccnc1)c1ccccc1 (stereo not given) was read as Pf apPOL block -6.2 and mHTT-CaM PPI inh 77.0*.
For CCC(=O)NC(c1ccc(Cl)cc1)c1ccc2cccnc2c1O (stereo not given) the results were Pf apPOL block -3.1 and mHTT-CaM PPI inh 100.0*.
Cc1cc(S(=O)(=O)c2ccc(C(F)(F)F)cc2[N+](=O)[O-])c(Cl)cc1Cl was read as Pf apPOL block 5.2.
CCOC(=O)N1CCN(C(=O)c2ccc3nc(-c4ccco4)c(-c4ccco4)nc3c2)CC1 was read as Pf apPOL block 1.1 and mHTT-CaM PPI inh -2.9.
`CCN1c2cc(C)ccc2-n2cccc2C12CCN(C(=O)Nc1ccccc1F)CC2` gave Pf apPOL block -3.2 and mHTT-CaM PPI inh 30.6.
`O=c1[nH]c2ccc(Cl)cc2c(-c2ccccc2)c1-[n+]1ccccc1` gave Pf apPOL block 7.8 and mHTT-CaM PPI inh 0.0.
For COc1ccc(N2C(=O)CC(N3CCN(C=O)CC3)C2=O)cc1 (stereo not given) the results were Pf apPOL block -3.2 and mHTT-CaM PPI inh -6.3.
CC1CCc2cc(F)cc3c(O)c(C(=O)NCCCN(C)C)c(=O)n1c23 (stereo not given) was read as Pf apPOL block -66.3 and mHTT-CaM PPI inh 99.0*.
For CC(=O)c1ccc(N=c2oc3cc(O)ccc3cc2C(N)=O)cc1 the results were Pf apPOL block -4.1 and mHTT-CaM PPI inh 9.0.
